The term inhibition denotes the relative decrease from the control value, in per cent. Read a low inhibition as little suppression.

The source made the active and inactive calls. The rule behind the calls is not given here.

Here are results for 25 compounds from PubChem BioAssay AID1734 (Vanderbilt High Throughput Screening Facility, 2009).

A short description of test [1]: KCC2 and NKCC1 inhibition by rubidium flux, cell-based, NKCC1 counter-screen (AID 1734). As to conditions: KCC2-expressing cells, NKCC1 counter-screen.
Test [2] has as its target Solute carrier family 12 member 5 (Homo sapiens) (UniProt Q9H2X9). The description is as above. As to conditions: KCC2-expressing cells.

Solute carrier family 12 member 5 (Homo sapiens), sequence (Q9H2X9 whole entry, looked up): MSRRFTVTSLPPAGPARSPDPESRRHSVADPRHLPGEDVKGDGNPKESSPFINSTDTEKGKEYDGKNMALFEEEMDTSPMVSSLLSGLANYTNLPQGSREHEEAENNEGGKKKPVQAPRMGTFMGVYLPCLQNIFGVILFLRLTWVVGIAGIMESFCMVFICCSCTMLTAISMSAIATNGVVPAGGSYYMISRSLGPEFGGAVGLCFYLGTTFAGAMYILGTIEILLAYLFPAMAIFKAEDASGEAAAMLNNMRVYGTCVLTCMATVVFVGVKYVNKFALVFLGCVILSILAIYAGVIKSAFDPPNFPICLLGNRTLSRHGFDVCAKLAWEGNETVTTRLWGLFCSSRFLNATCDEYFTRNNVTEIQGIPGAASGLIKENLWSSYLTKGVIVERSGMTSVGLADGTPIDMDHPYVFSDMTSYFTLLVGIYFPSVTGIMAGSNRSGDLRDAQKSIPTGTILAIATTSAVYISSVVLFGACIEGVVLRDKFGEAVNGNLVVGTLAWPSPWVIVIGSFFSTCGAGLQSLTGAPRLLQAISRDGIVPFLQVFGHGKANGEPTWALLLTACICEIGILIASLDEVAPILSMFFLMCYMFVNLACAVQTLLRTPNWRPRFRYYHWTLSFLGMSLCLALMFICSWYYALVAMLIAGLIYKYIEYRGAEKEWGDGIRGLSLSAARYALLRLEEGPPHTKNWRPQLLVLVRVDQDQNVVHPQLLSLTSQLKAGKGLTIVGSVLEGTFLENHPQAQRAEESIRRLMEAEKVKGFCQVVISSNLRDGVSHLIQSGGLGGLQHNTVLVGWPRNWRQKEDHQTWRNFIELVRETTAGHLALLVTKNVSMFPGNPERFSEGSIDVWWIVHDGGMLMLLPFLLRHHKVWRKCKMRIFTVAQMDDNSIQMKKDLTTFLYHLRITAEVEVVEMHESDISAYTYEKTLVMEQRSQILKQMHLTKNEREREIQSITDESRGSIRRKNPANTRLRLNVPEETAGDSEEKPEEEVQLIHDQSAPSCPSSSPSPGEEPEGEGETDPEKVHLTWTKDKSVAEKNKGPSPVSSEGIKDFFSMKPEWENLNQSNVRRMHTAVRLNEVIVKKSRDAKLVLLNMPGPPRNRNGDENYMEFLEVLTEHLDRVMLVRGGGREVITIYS

Take `CCOc1ccc(N2C(=O)C3Sc4[nH]c(=O)sc4C(/C=C/c4ccccc4)C3C2=O)cc1` (centres undefined): the values for the inhibition in test [1] (at 5 µM) and in test [1] (at 50 µM) were 67.4% and 90.8%, respectively.

With `CC(C)c1onc(C(=O)N2CCN(Cc3ccccc3)CC2)c1[N+](=O)[O-]`, the inhibition worked out at 6.1% in test [1] (at 5 µM) and 15.5% in test [1] (at 50 µM).

As for `O=C(Cn1cnc2c(nnn2Cc2ccccc2)c1=O)N1CCCc2ccccc21`, the inhibition was 23.4% in test [1] (at 5 µM) and 33.2% in test [1] (at 50 µM).

As to `Cc1ccc(NC(=O)c2ccccc2NS(=O)(=O)c2ccc(Cl)s2)cc1`, the results for the inhibition in test [1] (at 5 µM) and in test [1] (at 50 µM) were 65.1% and 68.4%, respectively. The result in test [2] was inactive.

For `CCOc1ccc(Nc2n[nH]c(=S)s2)cc1`, the figures for the inhibition in test [1] (at 5 µM) and in test [1] (at 50 µM) were 44.9% and 67.4%, respectively. In addition, the compound was called inactive in test [2].

Regarding `Cc1cnc(NC(=O)CSc2nnc(Cc3ccccc3)o2)s1`, the inhibition in test [1] (at 5 µM) worked out at 9.9%; in test [1] (at 50 µM) it was 16.8%.

`CCCn1c(N)c(C(=O)CSc2nnc(Cc3ccccc3)o2)c(=O)n(C)c1=O`: the inhibition in test [1] (at 5 µM) is 15.4%; in test [1] (at 50 µM) it was 28.3%.

For the compound `Cc1ccc(Nc2nnc(SCC(=O)c3cc4ccccc4o3)s2)cc1C`, the results for the inhibition in test [1] (at 5 µM) and in test [1] (at 50 µM) were 46.3% and 53.4%, respectively.

In the case of `O=C(CCS(=O)(=O)Cc1ccccc1)Nc1nc2c(s1)CCCC2`, the values for the inhibition in test [1] (at 5 µM) and in test [1] (at 50 µM) were 35.8% and 37.1%, respectively.

Take `O=C(CN1C(=O)NC2(CCCC2)C1=O)Nc1nc(-c2ccc(F)cc2)cs1`: the inhibition worked out at 39.2% in test [1] (at 5 µM) and 43.6% in test [1] (at 50 µM).

As to `O=C(Nc1ccc(S(=O)(=O)NCc2ccccc2)cc1)c1ccccc1[N+](=O)[O-]`, the inhibition in test [1] (at 5 µM) turned out to be 24.2%; in test [1] (at 50 µM), 31.2%.

For the compound `O=C(NCCOc1ccccc1F)c1ccccc1SCc1ccc(F)cc1`, the inhibition in test [1] (at 5 µM) was determined as 34.2%; in test [1] (at 50 µM) it was 45.8%.

Regarding `O=C(Cn1cnc2c(nnn2Cc2ccc(F)cc2)c1=O)N1CCCc2ccccc21`, the figures for the inhibition in test [1] (at 5 µM) and in test [1] (at 50 µM) were 28.1% and 27.7%, respectively.

As for `CC1Cc2ccccc2N1C(=O)c1ccc(N2CCCC2)c([N+](=O)[O-])c1` (centres undefined), the figures for the inhibition in test [1] (at 5 µM) and in test [1] (at 50 µM) were 22.9% and 48.5%, respectively.

Regarding `O=C(NCC1CCCN(C(=O)c2cccnc2)C1)c1ccc(-c2ccccc2)cc1` (centres undefined), the inhibition in test [1] (at 5 µM) is 31.2%; in test [1] (at 50 µM) it was 40.3%. For the same compound, in test [2], the compound was called inactive.

In the case of `Cc1ccc(-c2ccc(S(=O)(=O)NCC3CCCO3)cc2)cc1` (centres undefined), the inhibition in test [1] (at 5 µM) was 21.8%; in test [1] (at 50 µM), 26.6%.

For `O=C(O)CCn1c(SCc2cccc3ccccc23)nc2ccccc21`, the inhibition in test [1] (at 5 µM) is 57.5%; in test [1] (at 50 µM) it was 80.5%.

In the case of `CCc1ccc(OCCNC(=O)c2ccccc2SCc2ccc(F)cc2)cc1`, the results for the inhibition in test [1] (at 5 µM) and in test [1] (at 50 µM) were 45.3% and 47.9%, respectively. Also, in test [2], the compound was classed as inactive.

For the compound `Cc1nc(CC(=O)Nc2nc(-c3ccccc3)cs2)cs1`, the inhibition in test [1] (at 5 µM) came out at 35.5%; in test [1] (at 50 µM), 38.1%.

`O=C(Cn1cnc2c(nnn2Cc2ccccc2)c1=O)c1ccc(Cl)cc1`: the results for the inhibition in test [1] (at 5 µM) and in test [1] (at 50 µM) were 25.1% and 40.6%, respectively.

With `Cc1csc(NC(=O)CSc2ccc(-c3ccccc3)nn2)n1`, the inhibition in test [1] (at 5 µM) was 12.9%; in test [1] (at 50 µM) it was 19.7%.

Take `O=S(=O)(NCc1ccccc1)c1ccc(Cl)c(S(=O)(=O)NCc2ccccc2)c1`: the inhibition in test [1] (at 5 µM) was 13.5%; in test [1] (at 50 µM), 30.5%.

With `O=C(OCC(=O)N1CCN(C(=O)c2ccco2)CC1)c1sc2ccccc2c1Cl`, the inhibition in test [1] (at 5 µM) stood at 33.3%; in test [1] (at 50 µM) it was 55.4%.

For the compound `CN(Cc1ccccc1)S(=O)(=O)c1ccc(Cl)c(C(=O)NCCc2ccccn2)c1`, the figures for the inhibition in test [1] (at 5 µM) and in test [1] (at 50 µM) were 44.4% and 53.4%, respectively.

For `O=C(/C=C/c1ccccc1)Nc1scc(-c2ccccc2)c1C(=O)O`, the inhibition in test [1] (at 5 µM) came out at 25.2%; in test [1] (at 50 µM) it was 72.8%.
